High-throughput results: PubChem, Broad Institute
The list is not random: actives were taken first. Their share in the collection is about 8.1%.
PD-1 reverse act – activators reversing PD-1 mediated T-cell inhibition | primary human CD4 T cells, PD-L1 beads, CellTiter-Glo 96 h | activation, % (test concentration not listed) | 29,000 tested, under 10 active; call rule not given here;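 note: 0% = median vehicle wells and 100% = positive control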
MITF inhib – MITF inhibition; inhibition, % (no concentration beside the values); TRPM1 promoter luciferase, luminescence, 24 h; hit rate 0.28% among 37,000; in the data active = inhibition above about 85%;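 note: human melanocyte line stably carrying TRPM1 promoter luciferase reporter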
Shh pathway inh – Sonic Hedgehog pathway inhibition; Shh-LIGHT2 Gli-luciferase reporter, 30 h; inhibition, % (concentration not given with the values); hit rate 2.1% among 22,000; AID 2313;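 active = mean inhibition across valid replicates above about 65%, limit read from the data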;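 note: pathway switched on by Shh-conditioned medium diluted 1 in 25 in low serum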
NOMO-1 viab – STK33 inhibitor candidate reducing NOMO-1 cell viability; NOMO-1 AML viability, CellTiter-Glo luminescence, 72 h; inhibition, % (no concentration beside the values); hit rate 7.5% among 37,000; AID 2330; in the data active = inhibition above about 80%
* hit, by the source's call; ? = inconclusive; nt = no result given; ! = not confirmed by another sample.

SMILES	PD-1 reverse act	MITF inhib	Shh pathway inh	NOMO-1 viab
O=C(O)c1nn(-c2ccccc2)c2c1CCc1occc1-2	2	7	nt	7
O=C(Oc1c(CN2CCOCC2)cc(Cl)c2cccnc12)c1ccc([N+](=O)[O-])cc1	-15	70	nt	139*
C[C@@H]1CN([C@H](C)CO)C(=O)c2cccc(NC(=O)c3ccc(-c4nccs4)cc3)c2O[C@@H]1CN(C)Cc1ccc(-c2ccccc2)cc1	nt	-12	14	60
Cc1c(C(=O)Nc2sc3c(c2C(=O)NCc2ccco2)CCCC3)oc2ccccc12	-5	3	nt	106*
Cc1ccc(S(=O)(=O)Nc2cccc3c2O[C@H](CN(C)Cc2ccc(Cl)c(Cl)c2)[C@H](C)CN([C@H](C)CO)C3=O)cc1	-3	22	40	41
C[C@H](CO)N1C[C@H](C)[C@H](CN(C)Cc2ccc(-c3ccccc3)cc2)Oc2ccc(NS(=O)(=O)c3ccc(Cl)cc3)cc2C1=O	0	14	29	114*
C[C@@H]1CN([C@@H](C)CO)C(=O)c2cc(NS(=O)(=O)c3ccc(F)cc3)ccc2O[C@H]1CN(C)Cc1ccc(-c2ccccc2)cc1	nt	21	-6	107*
C[C@@H]1CN([C@@H](C)CO)C(=O)Cc2cc(NS(=O)(=O)c3cccs3)ccc2O[C@@H]1CN(C)Cc1ccc(Oc2ccccc2)cc1	-3	26	39	97*
O=C1c2ccccc2-c2c(NCCc3ccccc3)c(=O)[nH]c3cccc1c23	-3	31	45	115*
C[C@@H]1CN([C@@H](C)CO)C(=O)c2cc(NC(=O)Cc3cn(C)c4ccccc34)ccc2O[C@@H]1CN(C)Cc1ccc(C(F)(F)F)cc1	-1	39	24	106*
C[C@@H]1CN([C@@H](C)CO)C(=O)c2cccc(NC(=O)Nc3ccc4c(c3)OCO4)c2O[C@@H]1CN(C)Cc1ccc(C(F)(F)F)cc1	1	-1	38	82*
C[C@H](CO)N1C[C@H](C)[C@H](CN(C)Cc2ccc(-c3ccccc3)cc2)Oc2ccc(NC(=O)Cc3cn(C)c4ccccc34)cc2C1=O	-2	10	nt	85*
CC1(C)N=C(NS(=O)(=O)c2cc(C(F)(F)F)cc(C(F)(F)F)c2)N(c2ccccc2)O1	-1	49	101*	14
CN1CCN(C(c2ccccc2)c2ccccc2)CC1	3	15	38	14
C=C1CC/C=C(/C(=O)O)C[C@H](O)C2C1CC2(C)C (some centres undefined)	1	-5	6	6
C[C@@H]1CN([C@@H](C)CO)C(=O)c2cc(NC(=O)Nc3ccc(C(F)(F)F)cc3)ccc2O[C@@H]1CN(C)C(=O)Nc1ccc(F)cc1	-6	51	57	113*
N#Cc1cccc(CSc2nnc(SCc3cccc(C#N)c3)s2)c1	1	21	68*	17
C[C@@H]1CN([C@@H](C)CO)C(=O)c2cc(NC(=O)Nc3ccc(C(F)(F)F)cc3)ccc2O[C@H]1CN(C)Cc1ccc(Cl)c(Cl)c1	-4	27	27	115*
COc1ccc(OC)c(NC(=O)CSc2nnc(-c3cccnc3)s2)c1	nt	-4	nt	110*
CCCCn1c(NCc2ccc(OC)cc2O)nc2ccccc21	nt	-6	nt	6
CCCc1c(C(=O)OCC)c(C(=O)OCC)c2c(-c3ccccc3)nc(N3CCOCC3)nn12	-1	25	78*	?
C[C@H]1CN([C@@H](C)CO)C(=O)c2cc(NC(=O)Nc3cccc4ccccc34)ccc2O[C@@H]1CN(C)C(=O)Nc1ccc(C(F)(F)F)cc1	-5	32	-45	86*
C[C@H]1CN([C@@H](C)CO)C(=O)c2cccc(NC(=O)c3ccc(-c4nccs4)cc3)c2O[C@H]1CN(C)Cc1ccc(C(=O)Nc2ccccc2N)cc1	-2	-1	nt	101*
COc1ccc(NC(=O)c2ccccc2OCC(=O)Nc2cccc(C)c2C)c(C)c1	nt	-20	nt	22
O=C(COc1ccc(Cl)cc1C1C2=C(CCCC2=O)NC2=C1C(=O)CCC2)Nc1ccc(Cl)cc1	0	27	nt	116*
SMILES	PD-1 reverse act	MITF inhib	Shh pathway inh	NOMO-1 viab
C[C@@H]1CN([C@H](C)CO)C(=O)Cc2cc(NC(=O)Nc3ccc(C(F)(F)F)cc3)ccc2O[C@@H]1CN(C)Cc1ccc(C(=O)Nc2ccccc2N)cc1	0	14	nt	138*
C[C@@H]1CN([C@@H](C)CO)C(=O)c2cccc(NC(=O)Nc3ccc(F)cc3)c2O[C@@H]1CN(C)Cc1ccc(-c2ccccc2)cc1	-1	6	-22	99*
COC(=O)C(CC(=O)c1ccc(Cl)cc1)c1cc(=O)oc2cc(OC)ccc12 (centres undefined)	nt	-19	nt	37
C[C@@H]1CN([C@H](C)CO)C(=O)c2cccc(NC(=O)CCCCCC(=O)Nc3ccccc3N)c2O[C@@H]1CN(C)C	1	-28	nt	29
C[C@H](CO)N1C[C@H](C)[C@H](CN(C)Cc2ccc(Cl)c(Cl)c2)Oc2c(NS(=O)(=O)c3ccc(Cl)cc3)cccc2C1=O	nt	49	90*	109*
CCCc1cc(=O)[nH]c(Nc2nc(C)c3cc(OC)ccc3n2)n1	1	35	nt	11
CS(=O)(=O)N(CC(=O)Nc1ccccc1C(F)(F)F)C1CCCCC1	1	2	nt	6
CC(C)c1ccc2oc(-c3ccc(Cl)c(NC(=O)COc4ccc([N+](=O)[O-])cc4)c3)nc2c1	-6	19	nt	110*
C[C@@H]1CN([C@H](C)CO)C(=O)c2cc(NC(=O)Nc3ccccc3)ccc2O[C@@H]1CN(C)Cc1ccncc1	0	-10	-8	-5
Cc1noc(C)c1S(=O)(=O)N(C)C[C@H]1OCCCC[C@@H](C)Oc2ccc(NC(=O)Nc3ccc(C(F)(F)F)cc3)cc2C(=O)N([C@H](C)CO)C[C@@H]1C	-3	23	31	104*
COc1ccccc1NC(=O)c1cnc(Nc2nc3ccccc3o2)nc1C	nt	-81	nt	18
C[C@H](CO)N1C[C@H](C)[C@H](CN(C)Cc2ccc(C(=O)Nc3ccccc3N)cc2)Oc2ccc(NC(=O)C3CC3)cc2CC1=O	-5	2	nt	127*
C[C@@H]1CN([C@@H](C)CO)C(=O)c2cccc(NC(=O)Nc3ccccc3)c2O[C@H]1CN(C)Cc1ccc(-c2ccccc2)cc1	-5	26	-13	93*
O=C(NCc1ccccn1)C(=O)Nc1ccc(Cl)c(Cl)c1	nt	-49	nt	2
Cc1oc2c(c1C(=O)NCCC(C)C)C(=O)c1ccccc1C2=O	-5	?	90*	140*
OC[C@H]1O[C@@H](n2cnc3c(NCc4ccco4)ncnc32)[C@H](O)[C@@H]1O	nt	-5	98*	108*
O=C(CSc1nc(-c2ccc(Cl)cc2)cc(C(F)(F)F)n1)c1cccc([N+](=O)[O-])c1	nt	8	nt	56
OC(CN1CCNCC1)Cn1c2ccc(Br)cc2c2cc(Br)ccc21 (centres undefined)	-12	-13	78*!	121*
CC(C)(C)c1ccc(OCC(=O)Nc2cccnc2)c(Br)c1	nt	-14	nt	28
C[C@H](CO)N1C[C@H](C)[C@H](CN(C)Cc2ccc(Oc3ccccc3)cc2)Oc2c(NC(=O)Nc3ccc(F)cc3)cccc2C1=O	-2	9	-20	32
COC(=O)c1c(NC(=O)c2ccccc2N(C)S(=O)(=O)c2ccccc2)sc2c1CCCC2	-3	48	nt	117*
N#CC(C#N)=C(N)/C(C#N)=C/c1cc(O)c(O)c(O)c1	-1	-9	76*	32
